Reference: the supplement of paper PMC13380429

System: Vero E6 infected with SARS-CoV-2
Test: inhibition of SARS-CoV-2 cytopathic effect; higher = more antiviral protection, active = above 15
Details: 48 h

Measured: inhibition of SARS-CoV-2 cytopathic effect

COc1cc2ncnc(Nc3ccc(Oc4ccccc4)cc3)c2cc1OC [SRC-kinase-inhibitor-I]
inactive: 1 nM 14.1% | 8.33 nM 2.88% | 100 nM 0.56% | 833.33 nM -4.38% | 10000 nM -9.32%

Cc1ccc2nc(N)[nH]c(=O)c2c1Sc1ccncc1 [nolatrexed]
inactive: 1 nM 0.89% | 8.33 nM 3.11% | 100 nM 1.17% | 833.33 nM 2.04% | 10000 nM -2.82%

CCCc1c(OCC(O)COc2ccc3c(=O)cc(C(=O)O)oc3c2CCC)ccc(C(C)=O)c1O (stereo not given)
inactive: 1 nM 3.39% | 8.33 nM -0.15% | 100 nM 3.25% | 833.33 nM 6.19% | 10000 nM 3.02%

OC[C@@H](O)[C@H]1O[C@@H]2O[C@H](C(Cl)(Cl)Cl)O[C@@H]2[C@H]1O [chloralose]
inactive: 1 nM 1.75% | 8.33 nM 3.01% | 100 nM 2.94% | 833.33 nM -0.88% | 10000 nM -0.85%

CN1CCOC(c2ccccc2)c2ccccc2C1 (stereo not given) [nefopam]
inactive: 1 nM 1.99% | 8.33 nM 0.54% | 100 nM 2.72% | 833.33 nM -1.03% | 10000 nM -1.47%

CC(C)(C)c1cc(/C=C(\C#N)C(N)=S)cc(C(C)(C)C)c1O [tyrphostin-AG-879]
inactive: 1 nM -1.49% | 8.33 nM -0.31% | 100 nM -1.98% | 833.33 nM 5.42% | 10000 nM 8.93%

COc1ccc(O)cc1 [mequinol]
inactive: 1 nM 2.15% | 8.33 nM -1.51% | 100 nM 2.67% | 833.33 nM 1.18% | 10000 nM 2.53%

CCOc1cc(OCC)c(C(=O)CCC(=O)O)cc1OCC [trepibutone]
inactive: 1 nM -2.61% | 8.33 nM 0.72% | 100 nM -0.04% | 833.33 nM -0.1% | 10000 nM 0.69%

O=c1ncn2nc(Sc3ccc(F)cc3F)ccc2c1-c1c(Cl)cccc1Cl
inactive: 1 nM 1.28% | 8.33 nM -0.16% | 100 nM -1.32% | 833.33 nM 1.03% | 10000 nM 1.38%

COC(=O)Nc1ccc(-c2nc(N3CCOCC3)c3cnn(C4CCN(Cc5cccnc5)CC4)c3n2)cc1
inactive: 1 nM -4.18% | 8.33 nM -1.95% | 100 nM 3.87% | 833.33 nM -4.82% | 10000 nM -2.6%

C=CC(=O)Nc1cccc(Oc2nc(Nc3ccc(N4CCN(C)CC4)cc3)ncc2Cl)c1
inactive: 1 nM -1.99% | 8.33 nM 1.76% | 100 nM -2.31% | 833.33 nM -12.8% | 10000 nM -1.76%

CNCc1ccc(-c2cc(-c3nc(-c4ccc(S(=O)(=O)C(C)C)cc4)cnc3N)on2)cc1
active: 833.33 nM 24.5% | 10000 nM 25.2%
inactive: 1 nM 0.45% | 8.33 nM 3.25% | 100 nM 1.09%

CC1(C)CC(Oc2ccc(-c3ccc(-c4cn[nH]c4)cc3O)nn2)CC(C)(C)N1
inactive: 1 nM 1.13% | 8.33 nM 0.25% | 100 nM 2.2% | 833.33 nM -9.03% | 10000 nM -14.9%

CCCCCCNC(=O)n1cc(F)c(=O)[nH]c1=O [Carmofur]
inactive: 1 nM -1.95% | 8.33 nM 0.48% | 100 nM 2.25% | 833.33 nM 1.65% | 10000 nM -0.73%

CC(CN1c2ccccc2Sc2ccccc21)N(C)C (stereo not given) [promethazine]
inactive: 1 nM -0.13% | 8.33 nM -0.16% | 100 nM -1.28% | 833.33 nM 0.5% | 10000 nM 3.03%

NC(=O)N1C(=O)/C(=C(\O)c2cccs2)c2cc(Cl)ccc21 [tenidap]
inactive: 1 nM 1.19% | 8.33 nM 1.1% | 100 nM 0.33% | 833.33 nM 1.99% | 10000 nM -5.52%

CN(C(=O)CN1C(=O)COc2cc(Cl)c(Cl)cc21)[C@@H](CN1CCCC1)c1ccc(-c2cccc(C(N)=O)c2)cc1
inactive: 1 nM -0.51% | 8.33 nM 1.04% | 100 nM 3.9% | 833.33 nM 1.88% | 10000 nM 5.93%

CO[C@H]1C[C@@H]2CC[C@@H](C)[C@@](O)(O2)C(=O)C(=O)N2CCCC[C@H]2C(=O)O[C@H]([C@H](C)C[C@@H]2CC[C@@H](O)[C@H](OC)C2)CC(=O)[C@H](C)/C=C(\C)[C@@H](O)[C@@H](OC)C(=O)[C@H](C)C[C@H](C)/C=C/C=C/C=C/1C [sirolimus]
inactive: 1 nM -1.48% | 8.33 nM -3.33% | 100 nM -1.82% | 833.33 nM -0.23% | 10000 nM -0.88%
